In PubChem BioAssay one finds nuclei count and inhibition data, which are given here for 40 molecules.

Activity calls are given as the source filed them.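 The calls were made as follows: active = visually confirmed hit in the image check and inhibition above 20%; inconclusive = visually confirmed hit but inhibition not above 20%; inactive = no visual hit in the image check.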

A short description of the assay: inhibitors of E-selectin induction by TNFa, primary screen, imaging, HUVEC, immunofluorescence, MLSMR starter and 10KST1 sets (AID 487).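 As to inhibition: signal is fraction of cell area covered by stained E-selectin grains.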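 As to nuclei count: 100% = median nuclei count of all wells on the same plate.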 The conditions noted are these: HUVEC TNFalpha-induced E-selectin immunofluorescence imaging, at 2 µM; inhibition: stronger effect = higher value; nuclei count: measured here: cell number, toxicity.
Usually inhibition stands for the relative decrease from the control value, in per cent. As to `CCCCCn1c(CN2CCN(C(=O)c3ccco3)CC2)nc2c1c(=O)n(C)c(=O)n2C`, the nuclei count stood at 113% and the inhibition is -13.1% (inactive).
The matching figures for `Cc1cc(C(=O)COC(=O)C2COc3ccccc3O2)c(C)n1CC1CCCO1` (stereo not given): 119% and -126% (inactive).
In the case of `COC(=O)Oc1c(Br)c(=O)oc2ccccc12`, the inhibition is -49.4% (inactive) and the nuclei count turned out to be 110%.
The like results for `CCOC(=O)CN1CC23C=CC(O2)C(C(=O)Nc2ccc(OCC)cc2)C3C1=O` (stereo not given) were, in that order, -5.7% (inactive) and 106%.
The like results for `O=C(Cn1cc2c(n1)CCCC2)NCCc1ccccc1` were, in that order, -47.8% (inactive) and 118%.
For the molecule `CCCC1(C(=O)OCC)NC(c2ccc(N(C)C)cc2)C2C(=O)N(c3ccc(F)cc3)C(=O)C21` (stereo not given), the inhibition was 1.4% (inactive) and the nuclei count turned out to be 134%.
The like results for `COC(=O)c1ccc(NC(=O)CN2CCCC2)cc1` were, in that order, 51.6% (inactive) and 141%.
`C=CCc1ccccc1OCCCCN1CCCC1`: the inhibition is -10.4% (inactive) and the nuclei count is 114%.
As to `O=C(NCc1ccc2c(c1)OCO2)c1ccccn1`, the inhibition was 5.4% (inactive) and the nuclei count turned out to be 122%.
The like results for `O=C(CSc1nnc(NC(=O)C2CCC2)s1)NC1CC1` were, in that order, -90.7% (inactive) and 106%.
For `CCOC(=O)Cc1nnc2c(Nc3ccc(C)cc3)nc3nonc3n12`, the nuclei count was 83% and the inhibition is 6.7% (inactive).
The like results for `COc1ccc(C(=O)NCC(=O)NC2=NCCS2)cc1` were, in that order, 106% and -43.6% (inactive).
The like results for `Cc1nc(NC(=O)c2ccccc2)sc1-c1csc(NCc2ccco2)n1` were, in that order, 113% and -13% (inactive).
The matching figures for `COc1ccccc1-c1nnc(SCC(=O)NC2CCCCC2)o1`: 104% and -86% (inactive).
Consider `O=C(CSc1nnnn1-c1ccc(Cl)cc1)NC(=O)Nc1ccc2c(c1)OCCO2`, for which the nuclei count is 120% and the inhibition is -86.5% (inactive).
The like results for `O=C(CCC(=O)c1cccs1)NCc1ccccc1` were, in that order, 132% and -24.2% (inactive).
The like results for `Cn1c(=O)oc2cc(S(=O)(=O)N3CCN(c4ccccn4)CC3)ccc21` were, in that order, 117% and -36.5% (inactive).
For `CC(=O)c1ccccc1Oc1nc(CN2CCOCC2)nc2scc(-c3cccs3)c12`, the nuclei count is 109% and the inhibition is -50.4% (inactive).
The like results for `Cc1ccc(NC(=O)CCC(=O)O)cc1F` were, in that order, 115% and -10.9% (inactive).
The matching figures for `Cc1c(C#N)c2ncnc(-c3ccccc3)c2n1-c1ccccc1`: 108% and -8.1% (inactive).
As to `O=C(c1ccc(CSCc2ccccc2F)o1)N1CCN(c2ccc(N3CCOCC3)nn2)CC1`, the inhibition was -7.9% (inactive) and the nuclei count is 101%.
The matching figures for `COc1ccc(N2CCN(C(=O)c3c(-c4ccccc4)noc3C)CC2)cc1`: -7.4% (inactive) and 96%.
As for `Cn1c(=O)[nH]c(=O)c2c1nc(N1CCNCC1)n2CCOc1ccccc1`, the inhibition was -91.3% (inactive) and the nuclei count amounted to 124%.
As for `CC1CCCCN1CCNS(=O)(=O)c1ccc2c(c1)oc(=O)n2C` (stereo not given), the nuclei count came out at 88.9% and the inhibition is 18.9% (inactive).
The matching figures for `CN1CCN(Cc2nc3c(c(=O)[nH]c(=O)n3C)n2CCc2ccccc2)CC1`: 119% and -34.7% (inactive).
The matching figures for `O=C(c1ccco1)N1CCN(C(=O)c2sccc2-c2ccccc2)CC1`: 115% and -74.7% (inactive).
The like results for `CC(C)CN(C(=O)c1ccc(=O)n(C)n1)c1nc2ccccc2s1` were, in that order, 112% and -5.9% (inactive).
For `CCOC(=O)N1CCC(NC(=O)CN2C(=O)CCSc3ccccc32)CC1`, the nuclei count stood at 108% and the inhibition was -78% (inactive).
The matching figures for `CCOc1ccc(NC(=O)CN2C(=O)C3CCCN3C2=O)cc1` (stereo not given): 110% and -48.6% (inactive).
The like results for `COc1ccc(-c2ccc(-c3noc(-c4ccccc4OC)n3)c(OC)n2)cc1` were, in that order, 111% and -1.9% (inactive).
The matching figures for `Cc1ccc(S(=O)(=O)N2CCN(CCO)CC2)cc1-c1nnc2c3ccccc3c(C)nn12`: 81% and 8.6% (inactive).
Consider `CN(C)c1ccc(NC(=O)c2cc3c(=O)n4ccccc4nc3n2C)cc1`, for which the nuclei count amounted to 68.8% and the inhibition was 52.4% (inactive).
The like results for `Cc1cc(NC(=O)c2cccc(S(=O)(=O)N3CC(c4ccccc4)CC3=O)c2)no1` (stereo not given) were, in that order, 121% and -44.9% (inactive).
The matching figures for `CN(CCc1ccccn1)C(=O)CCNC(=O)Cn1cnc2ccccc2c1=O`: 110% and -6.6% (inactive).
The matching figures for `Cc1onc(-c2c(Cl)cccc2Cl)c1C(=O)NCC1CCCO1` (stereo not given): 113% and -10.7% (inactive).
Consider `CCOC(=O)C1(c2ccccc2)NC(c2ccc(N(C)C)cc2)C2C(=O)N(C)C(=O)C21` (stereo not given), for which the nuclei count was 93.2% and the inhibition is -87.1% (inactive).
The like results for `COc1ccc(C2C(C(=O)Nc3cccnc3)=C(C)Nc3nc(-c4cccs4)nn32)cc1OC` (stereo not given) were, in that order, 104% and 3.4% (inactive).
With `CN(C)S(=O)(=O)Nc1ccc(Br)cc1F`, the nuclei count was 100% and the inhibition was -24.9% (inactive).
The like results for `CNC(=O)c1ccsc1NC(=O)CN1C(=O)CCC1=O` were, in that order, 113% and 4.8% (inactive).
For `CC(C)C(NC(=O)OCc1ccccc1)C(=O)OCC(=O)NCc1ccco1` (stereo not given), the nuclei count was 119% and the inhibition was 7.4% (inactive).
